Among the data in the supplement of paper PMC6555819 are PBM binding z-score values, retold here.

In the test the test system is VDR:RXRa (NR concentration 270 nM, RXRa partner concentration 90 nM). The test is described as follows: PBM binding z-score (relative to random genomic background probes); higher = stronger binding; sequences stand for … in GC…GCGATTGACAGCGTAGAATGAAGG
Here is the method: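 Protein-binding microarray (Agilent 4x180K custom design, double-stranded 60-nt probes: 5' GC cap, 34-nt variable region, 24-nt constant primer region; full probe sequence given). Purified or IVT nuclear receptor:RXRα heterodimers (3:1 NR:RXRα, mostly 270:90 nM) or homodimers were incubated for 1 h in PBS with 2% milk and no ligand, then detected with Alexa488 antibodies. Fluorescence from o1-orientation probes (~5 replicates averaged) was converted to z-scores against 500 random hg19 background probes. Variable regions are seed direct-repeat (DR0–DR5) sites, all their single-nucleotide variants and half-site ablations.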
GCTCGGAGGACTAGGTCAGAGCTTTGTCCGTAGA came in with a PBM binding z-score of -0.562.
With ACAGACCGGTGATGAAGGTAACTCAGGCTATCAT the figure was -0.216; with TCTTGTAGATCAATAGAGGTTAAGGAAGTGCGCT, 1.77; with AGAACGAGGGGACGCTGAGTTGATAGCAGAGTAG, 0.464.
In the case of AGAATGAGGTTATTAAGATCAGGGAATTGCGGTC it was 2.62; in that of GGAACGAGGGCATTCGAGTTGATAGTATGGCGAT, 4.13; in that of CGAACTAGGTCAAAGACAGTGAATCTCCGCACGC, 1.36.
In the case of CAAACTAGGTCAAGAAGTCAAAGTCCGCTTCCCG it was 1.93; in that of CCTACTCGGCCAAAGGTCATTGATTCCAATGCTC, 4.8.
CCTATTAATTGACCATAAGGGCAACCGAAGCTCG returned a PBM binding z-score of 0.371.
In the case of ATCAAAAGGTCGTGAGGTGAGTATACAGAAAGGC it was 3.92; in that of AGAATGAGGTTATTAAGATTAGGGAATTGCGGTC, 1.29; in that of CTCGAAAGGTCGGTTGAGGTGGGTATACGGATAA, 1.63.
Sequence CCTTCTAGGTCAATGGTCAGCTAAAGCAGCTCGC returned a PBM binding z-score of 1.16.
In the case of ACAGACAGGTGATAAAGGTAACTCAGGCTATCAT it was 0.455; in that of AGAATGAGGGCACGCTGAGTTGATAGCAGAGTAG, 2.35.
With GGAACGAGGGCAAAGTTAATAGCATCTGTCGACG the figure was 1.17.
Sequence CGAACTAGGTCATCCAGGCCAGTGAATACATTGA yielded a PBM binding z-score of 3.97.
In the case of CCTCCAAGGTCAAAGGTCAGTGAAGAGATGACGG it was 6.52; in that of CCTACTGGGCCATAAAGGTCATTGATGCCGATAA, 4.93.
Sequence AGAATGCGGTTAAGATCAGGGAAACAGAATACAT displayed a PBM binding z-score of -0.269.
Turning to ATCGAACGGTCGTGAGGTGAGTATACAGAAAGGC, the PBM binding z-score is -0.0539.
In the case of TAGCCTAGGTCATGGGCCACTATACCACGCGAAC it was 2.22; in that of CCTTACGGGTCACTGACAGGTTATATCATTTGGA, 3.81; in that of AATACAGGGTCACCAGGCCAGAGTAGGTACGAAT, 4.82.
The sequence CGATCTAGGTCAGAACAGGACAGTGAAGGATGAT gave a PBM binding z-score of 0.316.
In the case of TTATATAGGTAAATGCTAGGTGAAAGTCCGATCT it was 0.639; in that of CAAACTAGGTCAAGGTCAAAATCGGTTTGTGCCA, 4.7; in that of CCTGCTAGGTCATGGTCATCTAATCTACAGTATG, 1.89.
As to CCTCAAAGTTCAAGGTAACGTAACAGAAAGCAGC, the PBM binding z-score worked out at 4.07.
With CCTACTGGGCCAAAGGTCATTAATTCCAATGCTC the figure was 4.22; with TCTTGTAGATCAAGAGGAGGTTAAGAAAGATCGA, 0.632; with CAAACTAGGTCACAGAGGTCAAAGTACGTGCGTA, 7.94.
The sequence ACTTACGTGTCAACGAGGTTATAGCACGCGTATA displayed a PBM binding z-score of 5.46.
The sequence GCCATTAGTTGAAAGGGCAACCGAATGATTCTCG returned a PBM binding z-score of 0.274.
In the case of GCTAGCAGGCCATTTGGGTCACTTAATGACGGGC, the PBM binding z-score amounted to 0.902.
In the case of ACTATTATTTGAGACGAGGGCAACCGATAGGTTG it was 1.1; in that of CCTGCTAGGTCAATGGTCACCTAAAGCAGCTCGC, 1.45.
In the case of ATACCAAGGTGATCGTGAGGTCTTTGATACTAAC it was 0.526; in that of CCAGACAGGTGAGAAGGTAACTCCGCCTCGATTA, -0.335.
